In the supplement of paper PMC10849652:
About 7,900 targets were measured; listed, in parts, are those with a hit and a random draw of the rest. About 0.6% of all pairs of compound and target were hits. Unmarked numbers belong to inactive results.

Tests used:
Assay in all cases: log2 fold change, soluble protein after heating vs DMSO (PISA); higher = thermal stabilisation; K562 cells, 10 uM, 30 min; active = over 0.2 and 3.5 SD of the protein, either way, in both replicates (recomputed)
[1] = compound: CS(=O)(=O)c1ccc(-c2cnc(N)c(C(=O)Nc3ccccc3)n2)cc1
Procedure, shortened: (§1)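 Quantification of soluble protein used TMTpro 16plex LC-MS/MS, with channel sums equalised. Samples were the supernatant after 21,000xg for 90 min of pooled aliquots from K562 cells (2×10^6 cells/mL) treated with 10 μM compound for 30 min, heated for 3 min over 48°C-58°C, and extracted in PBS with 0.5% NP-40 at 4°C. Values, from duplicates, describe thermal stability against control samples on a log2 fold-change scale.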

crizotinib = compound: C[C@@H](Oc1cc(-c2cnn(C3CCNCC3)c2)cnc1N)c1c(Cl)ccc(F)c1Cl [crizotinib]
Procedure, shortened: as §1

[2] = compound: C[C@@H]1COCCN1C2=NC(=NC(=C2)C3(CC3)S(=O)(=O)C)C4=C5C=CNC5=CC=C4
Procedure, shortened: as §1

[3] = compound: C[C@H](C1=CC=C(C=C1)C(=O)NC2=C3C=CNC3=NC=C2)N
Procedure, shortened: as §1

duvelisib = compound: C[C@H](Nc1ncnc2nc[nH]c12)c1cc2cccc(Cl)c2c(=O)n1-c1ccccc1 [duvelisib]
Procedure, shortened: as §1

tozasertib = compound: Cc1cc(Nc2cc(N3CCN(C)CC3)nc(Sc3ccc(NC(=O)C4CC4)cc3)n2)n[nH]1 [tozasertib]
Procedure, shortened: as §1

[4] = compound: Cc1cc(SCc2sc(-c3ccc(C(F)(F)F)cc3)nc2C)ccc1OCC(=O)O
Procedure, shortened: as §1

doramapimod = compound: Cc1ccc(-n2nc(C(C)(C)C)cc2NC(=O)Nc2ccc(OCCN3CCOCC3)c3ccccc23)cc1 [doramapimod]
Procedure, shortened: as §1

ispinesib = compound: Cc1ccc(C(=O)N(CCCN)[C@@H](c2nc3cc(Cl)ccc3c(=O)n2Cc2ccccc2)C(C)C)cc1 [ispinesib]
Procedure, shortened: as §1

nilotinib = compound: Cc1cn(-c2cc(NC(=O)c3ccc(C)c(Nc4nccc(-c5cccnc5)n4)c3)cc(C(F)(F)F)c2)cn1 [nilotinib]
Procedure, shortened: as §1

[5] = compound: Cc1nc(Nc2n[nH]c3c2CN(C(=O)N[C@H](CN(C)C)c2ccccc2)C3(C)C)c2sccc2n1
Procedure, shortened: as §1

dasatinib = compound: Cc1nc(Nc2ncc(C(=O)Nc3c(C)cccc3Cl)s2)cc(N2CCN(CCO)CC2)n1 [dasatinib]
Procedure, shortened: as §1

[6] = compound: Cc1ncc(-c2ccnc(Nc3ccc(S(C)(=O)=O)cc3)n2)n1C(C)C
Procedure, shortened: as §1

[7] = compound: Cn1cc(-c2ccc3c(c2)CCN3C(=O)Cc2cccc(C(F)(F)F)c2)c2c(N)ncnc21
Procedure, shortened: as §1

[8] = compound: Cn1cc(-c2ccc3nnc(C(F)(F)c4ccc5ncccc5c4)n3n2)cn1
Procedure, shortened: as §1

mubritinib = compound: FC(F)(F)c1ccc(/C=C/c2nc(COc3ccc(CCCCn4ccnn4)cc3)co2)cc1 [mubritinib]
Procedure, shortened: as §1

gandotinib = compound: Cc1cc(Nc2cc(CN3CCOCC3)c3nc(C)c(Cc4ccc(Cl)cc4F)n3n2)n[nH]1 [gandotinib]
Procedure, shortened: as §1

bafetinib = compound: Cc1ccc(NC(=O)c2ccc(CN3CC[C@H](N(C)C)C3)c(C(F)(F)F)c2)cc1Nc1nccc(-c2cncnc2)n1 [bafetinib]
Procedure, shortened: as §1

[9] = compound: Cc1cccc(CC(=O)N2CCc3c2ccc(-c2cn(C)c4ncnc(N)c24)c3F)n1
Procedure, shortened: as §1

tipifarnib = compound: Cn1cncc1[C@@](N)(c1ccc(Cl)cc1)c1ccc2c(c1)c(-c1cccc(Cl)c1)cc(=O)n2C [tipifarnib]
Procedure, shortened: as §1

Chain of UniProt P24863 (P24863 whole entry, looked up): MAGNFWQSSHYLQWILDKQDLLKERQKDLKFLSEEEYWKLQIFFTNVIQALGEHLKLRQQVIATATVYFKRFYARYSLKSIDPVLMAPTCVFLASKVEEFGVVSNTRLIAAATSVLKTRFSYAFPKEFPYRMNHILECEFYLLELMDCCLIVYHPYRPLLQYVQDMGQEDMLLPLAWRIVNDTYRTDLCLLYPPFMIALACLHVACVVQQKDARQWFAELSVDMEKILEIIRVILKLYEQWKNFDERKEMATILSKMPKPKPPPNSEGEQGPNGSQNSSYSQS
Chain of UniProt Q14790 (Q14790 whole entry, looked up): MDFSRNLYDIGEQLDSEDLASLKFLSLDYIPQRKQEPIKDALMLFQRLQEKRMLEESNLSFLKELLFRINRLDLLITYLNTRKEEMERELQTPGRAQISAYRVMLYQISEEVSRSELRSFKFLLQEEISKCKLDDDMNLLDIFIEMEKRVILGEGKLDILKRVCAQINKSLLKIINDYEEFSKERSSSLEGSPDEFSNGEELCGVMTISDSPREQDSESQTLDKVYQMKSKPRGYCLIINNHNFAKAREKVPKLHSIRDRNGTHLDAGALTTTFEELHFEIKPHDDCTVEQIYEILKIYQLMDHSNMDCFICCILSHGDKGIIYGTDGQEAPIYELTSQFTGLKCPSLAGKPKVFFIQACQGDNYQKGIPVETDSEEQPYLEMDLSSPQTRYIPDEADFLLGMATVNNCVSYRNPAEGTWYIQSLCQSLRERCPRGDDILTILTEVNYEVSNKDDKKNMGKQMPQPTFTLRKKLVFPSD
Chain of UniProt Q69YH5 (Q69YH5 whole entry, looked up): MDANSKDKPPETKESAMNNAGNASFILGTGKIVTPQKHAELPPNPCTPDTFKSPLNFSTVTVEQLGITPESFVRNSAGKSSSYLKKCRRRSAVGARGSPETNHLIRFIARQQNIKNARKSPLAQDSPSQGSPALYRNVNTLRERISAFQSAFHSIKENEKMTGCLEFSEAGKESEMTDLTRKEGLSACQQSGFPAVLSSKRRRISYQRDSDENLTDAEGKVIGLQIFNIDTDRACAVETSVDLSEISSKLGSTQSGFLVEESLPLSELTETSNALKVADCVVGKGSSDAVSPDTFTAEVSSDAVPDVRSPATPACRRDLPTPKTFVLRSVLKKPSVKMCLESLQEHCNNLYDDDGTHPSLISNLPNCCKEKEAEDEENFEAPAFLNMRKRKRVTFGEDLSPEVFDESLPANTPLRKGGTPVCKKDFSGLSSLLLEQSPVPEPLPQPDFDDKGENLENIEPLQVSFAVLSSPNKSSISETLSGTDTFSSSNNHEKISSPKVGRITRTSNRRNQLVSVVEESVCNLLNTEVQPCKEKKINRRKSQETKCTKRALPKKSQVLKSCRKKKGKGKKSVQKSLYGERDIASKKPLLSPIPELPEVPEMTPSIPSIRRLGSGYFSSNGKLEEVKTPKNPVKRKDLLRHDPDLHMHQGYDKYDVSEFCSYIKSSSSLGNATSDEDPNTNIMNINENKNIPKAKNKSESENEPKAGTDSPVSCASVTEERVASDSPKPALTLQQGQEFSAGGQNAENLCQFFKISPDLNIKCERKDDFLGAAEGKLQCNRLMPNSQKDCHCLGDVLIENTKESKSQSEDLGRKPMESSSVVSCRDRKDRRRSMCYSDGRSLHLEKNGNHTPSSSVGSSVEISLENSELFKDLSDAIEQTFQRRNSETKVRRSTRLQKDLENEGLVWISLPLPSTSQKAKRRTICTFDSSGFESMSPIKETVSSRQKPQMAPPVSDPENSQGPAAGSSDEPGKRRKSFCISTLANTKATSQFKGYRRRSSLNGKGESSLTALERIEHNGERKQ
Chain of UniProt Q14746 (Q14746 whole entry, looked up): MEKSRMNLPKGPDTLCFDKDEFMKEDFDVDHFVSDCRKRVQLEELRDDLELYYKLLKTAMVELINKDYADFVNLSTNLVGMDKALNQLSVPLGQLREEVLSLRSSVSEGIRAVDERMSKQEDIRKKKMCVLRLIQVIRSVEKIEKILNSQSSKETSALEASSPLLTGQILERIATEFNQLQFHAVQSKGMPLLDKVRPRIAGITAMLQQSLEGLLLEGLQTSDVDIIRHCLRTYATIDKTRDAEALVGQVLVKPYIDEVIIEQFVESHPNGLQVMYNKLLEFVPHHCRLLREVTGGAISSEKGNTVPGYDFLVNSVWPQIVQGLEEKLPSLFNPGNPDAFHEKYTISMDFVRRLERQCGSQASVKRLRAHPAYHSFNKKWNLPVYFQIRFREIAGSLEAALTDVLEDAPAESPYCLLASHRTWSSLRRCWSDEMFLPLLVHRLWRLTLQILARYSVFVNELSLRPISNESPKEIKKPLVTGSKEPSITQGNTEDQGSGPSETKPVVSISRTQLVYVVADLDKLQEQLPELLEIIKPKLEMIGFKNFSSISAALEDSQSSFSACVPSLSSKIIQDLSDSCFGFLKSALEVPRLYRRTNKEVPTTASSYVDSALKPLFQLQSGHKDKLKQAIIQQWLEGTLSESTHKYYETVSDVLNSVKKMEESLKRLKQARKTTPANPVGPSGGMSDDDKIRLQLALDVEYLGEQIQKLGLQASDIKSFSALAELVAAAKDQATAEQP
Chain of UniProt Q9Y2V0 (Q9Y2V0 whole entry, looked up): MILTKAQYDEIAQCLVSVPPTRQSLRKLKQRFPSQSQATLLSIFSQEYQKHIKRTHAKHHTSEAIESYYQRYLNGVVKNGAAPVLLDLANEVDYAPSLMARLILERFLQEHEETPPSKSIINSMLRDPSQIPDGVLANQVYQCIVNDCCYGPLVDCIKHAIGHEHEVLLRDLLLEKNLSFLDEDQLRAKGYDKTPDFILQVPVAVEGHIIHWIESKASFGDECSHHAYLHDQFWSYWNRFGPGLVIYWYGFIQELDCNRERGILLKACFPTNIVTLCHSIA
Chain of UniProt Q8WUD6 (Q8WUD6 whole entry, looked up): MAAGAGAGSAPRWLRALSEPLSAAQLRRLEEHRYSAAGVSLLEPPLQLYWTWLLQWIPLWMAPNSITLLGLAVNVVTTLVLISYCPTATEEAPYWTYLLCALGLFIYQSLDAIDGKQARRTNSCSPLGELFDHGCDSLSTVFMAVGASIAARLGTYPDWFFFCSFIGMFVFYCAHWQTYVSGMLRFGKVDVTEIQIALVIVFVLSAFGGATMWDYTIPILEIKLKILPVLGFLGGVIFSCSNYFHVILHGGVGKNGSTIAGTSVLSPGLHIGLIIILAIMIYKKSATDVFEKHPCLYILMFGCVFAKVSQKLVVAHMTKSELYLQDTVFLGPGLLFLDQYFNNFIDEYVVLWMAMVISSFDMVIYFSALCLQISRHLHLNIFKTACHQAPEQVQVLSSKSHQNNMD
Chain of UniProt Q9UIB8 (Q9UIB8 whole entry, looked up): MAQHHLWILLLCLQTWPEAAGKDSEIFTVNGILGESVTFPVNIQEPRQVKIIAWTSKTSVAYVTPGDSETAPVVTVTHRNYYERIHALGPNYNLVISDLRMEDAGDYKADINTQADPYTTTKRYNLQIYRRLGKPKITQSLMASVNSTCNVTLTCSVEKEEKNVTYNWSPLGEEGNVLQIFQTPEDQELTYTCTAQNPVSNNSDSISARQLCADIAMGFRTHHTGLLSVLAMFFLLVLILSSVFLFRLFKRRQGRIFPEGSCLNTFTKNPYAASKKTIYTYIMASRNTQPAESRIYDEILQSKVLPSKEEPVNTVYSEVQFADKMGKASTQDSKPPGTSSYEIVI
Chain of UniProt P24311 (P24311 whole entry, looked up): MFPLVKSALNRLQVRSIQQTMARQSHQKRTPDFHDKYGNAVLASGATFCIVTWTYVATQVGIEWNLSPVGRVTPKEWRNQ
Chain of UniProt Q96MX0 (Q96MX0 whole entry, looked up): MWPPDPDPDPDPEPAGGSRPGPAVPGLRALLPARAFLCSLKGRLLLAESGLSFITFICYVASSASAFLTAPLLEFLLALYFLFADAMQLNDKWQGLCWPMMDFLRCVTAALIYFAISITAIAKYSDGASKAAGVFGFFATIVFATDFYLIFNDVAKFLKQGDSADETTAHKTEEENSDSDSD
Chain of UniProt Q9NRR8 (Q9NRR8 whole entry, looked up): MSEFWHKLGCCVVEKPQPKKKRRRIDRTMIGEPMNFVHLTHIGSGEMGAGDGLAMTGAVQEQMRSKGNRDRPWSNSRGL
Chain of UniProt Q9H9S4 (Q9H9S4 whole entry, looked up): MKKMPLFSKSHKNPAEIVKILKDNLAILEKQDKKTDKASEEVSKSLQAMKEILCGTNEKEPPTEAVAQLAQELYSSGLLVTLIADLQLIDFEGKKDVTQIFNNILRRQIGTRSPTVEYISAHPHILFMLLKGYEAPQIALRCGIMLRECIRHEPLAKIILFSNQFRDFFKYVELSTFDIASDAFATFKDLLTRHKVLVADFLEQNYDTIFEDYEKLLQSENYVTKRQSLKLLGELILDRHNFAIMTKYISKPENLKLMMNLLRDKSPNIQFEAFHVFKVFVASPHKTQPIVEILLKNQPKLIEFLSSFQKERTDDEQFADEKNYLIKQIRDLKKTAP
Chain of UniProt P11802 (P11802 whole entry, looked up): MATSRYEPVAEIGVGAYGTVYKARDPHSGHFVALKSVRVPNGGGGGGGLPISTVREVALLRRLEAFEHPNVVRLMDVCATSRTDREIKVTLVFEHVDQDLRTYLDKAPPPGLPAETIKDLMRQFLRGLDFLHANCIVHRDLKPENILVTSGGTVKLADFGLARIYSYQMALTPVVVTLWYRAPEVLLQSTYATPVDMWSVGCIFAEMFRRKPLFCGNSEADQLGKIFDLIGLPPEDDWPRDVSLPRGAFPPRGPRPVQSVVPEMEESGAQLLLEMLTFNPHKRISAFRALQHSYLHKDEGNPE
Chain of UniProt Q6P5X5 (Q6P5X5 whole entry, looked up): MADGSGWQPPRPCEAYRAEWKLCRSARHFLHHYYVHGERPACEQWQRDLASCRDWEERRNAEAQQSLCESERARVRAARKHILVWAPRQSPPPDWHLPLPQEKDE

Target | log2 fold change [1] | log2 fold change (crizotinib) | log2 fold change [2] | log2 fold change [3] | log2 fold change (duvelisib) | log2 fold change (tozasertib) | log2 fold change [4] | log2 fold change (doramapimod) | log2 fold change (ispinesib) | log2 fold change (nilotinib) | log2 fold change [5] | log2 fold change (dasatinib) | log2 fold change [6] | log2 fold change [7] | log2 fold change [8] | log2 fold change (mubritinib) | log2 fold change (gandotinib) | log2 fold change (bafetinib) | log2 fold change [9] | log2 fold change (tipifarnib)
COG2 (UniProt Q14746) | -0.029 | -0.17 | 0.094 | 0.483 | -0.094 | -0.153 | 0.061 | 0 | -0.264 | -0.169 | -0.006 | -0.051 | 0.133 | -0.074 | 0.245 | -0.035 | – | – | – | –
CCNC (UniProt P24863) | 0.051 | -0.004 | 0.027 | 0.247 | 0.044 | – | 0.018 | 0.373 (active) | 0.059 | – | – | -0.074 | – | -0.091 | -0.015 | -0.016 | -0.088 | 0.031 | 0.055 | –
COX7B (UniProt P24311) | -0.026 | 0.013 | 0.02 | -0.171 | 0.034 | 0.072 | 0.014 | -0.067 | – | 0.053 | 0.037 | 0.074 | 0.01 | -0.011 | – | 0.026 | 0.05 | 0.109 | 0.037 | -0.024
CDK4 (UniProt P11802) | 0.108 | -0.108 | -0.152 | 0.377 | 0.104 | – | 0.021 | 0.079 | 0.094 | -0.121 | -0.042 | -0.056 | 0.031 | -0.084 | -0.117 | 0.054 | – | 0.022 | – | 0.046
C22orf39 (UniProt Q6P5X5) | 0.075 | -0.303 | 0.06 | -0.057 | 0 | 0.096 | -0.135 | 0.072 | -0.207 | -0.07 | 0.038 | -0.232 | -0.12 | -0.036 | 0.031 | 0.031 | – | -0.04 | – | -0.071
CDCA2 (UniProt Q69YH5) | 0.161 | 0.025 | 0.041 | -0.021 | – | -0.159 | – | 0.088 | -0.04 | 0.164 | -0.114 | – | 0.042 | 0.159 | -0.215 | -0.256 | 0.098 | – | -0.065 | 0.182
CHPT1 (UniProt Q8WUD6) | 0.064 | – | -0.07 | 0.023 | 0.025 | -0.016 | 0.015 | – | -1.09 (active) | -0.596 | -0.029 | -0.074 | -0.017 | 0.011 | -0.027 | 0.387 | 0.038 | – | 0.197 | -0.192
CMTM3 (UniProt Q96MX0) | 0.063 | -0.007 | -0.002 | -0.133 | 0.028 | -0.026 | -0.102 | -0.065 | – | -0.056 | -0.007 | 0.017 | 0.013 | 0.05 | – | -0.052 | 0.132 | 0.05 | -0.078 | 0.098
CENPE (UniProt Q02224) | 0.231 | -0.018 | – | -0.908 | -0.563 | -0.155 | 0.24 | 0.108 | -0.321 | – | – | -0.35 | – | 0.14 | -0.123 | – | 0.052 | 0.143 | 0.069 | -0.033
CD84 (UniProt Q9UIB8) | 0.049 | – | -0.201 | -0.149 | 0.036 | -0.055 | 0.056 | – | – | – | – | 0.169 | – | -0.117 | – | – | – | – | – | –
CDC42SE1 (UniProt Q9NRR8) | 0 | -0.099 | 0.16 | -0.031 | 0.029 | -0.106 | -0.04 | -0.06 | -0.341 | 0.055 | 0.055 | -0.022 | -0.155 | 0.107 | -0.002 | -0.065 | – | -0.37 | – | -0.01
C15orf41 (UniProt Q9Y2V0) | 0.057 | -0.01 | 0.074 | 0.023 | 0.003 | 0.1 | -0.004 | 0.08 | -0.2 | – | – | -0.357 (active) | – | -0.097 | -0.088 | – | -0.027 | – | -0.101 | -0.087
CASP8 isoform 9 (UniProt Q14790) | 0.007 | -0.02 | -0.013 | – | 0.104 | 0.181 | -0.007 | 0.072 | -0.151 | -0.183 | 0.018 | -0.039 | 0.069 | – | -0.066 | -0.095 | -0.07 | 0.072 | 0.093 | -0.094
CAB39L (UniProt Q9H9S4) | 0.13 | 0.036 | -0.01 | – | -0.014 | 0.03 | 0.053 | 0.024 | -0.031 | – | – | -0.255 | – | – | -0.032 | – | 0.448 (active) | -0.055 | -0.041 | 0.042
